Assay outcomes as filed in PubChem BioAssay.
NALP1 inh: NALP1 inflammasome inhibitors in reconstituted yeast, colorimetric, S. cerevisiae, triplicate retest. AID 2071, 2009. 0.61% of 280,000 active. S. cerevisiae NALP1/ASC/caspase-1 growth, X-gal OD620, 72 h. inhibition, % at 10 µM; in the data active = inhibition mostly above about 24%, no sharp cut-off; inactive = mostly below about 32%
SUMO Mot1 rescue: yeast Mot1-301 growth rescue at high temperature, primary screen, SUMOylation pathway inhibitor project, S. cerevisiae, ATP luminescence, 38.5C | AID 2716, 2010 | growth rescue, % at 18.8 µM | 1% of 320,000 active | S. cerevisiae Mot1-301 growth rescue; percent above DMSO median, 100 means doubled;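 active = every valid replicate shows activation above 250% relative to neutral control wells; inactive = the rest, any valid replicate at or below 250%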;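 note: OY570 slx delta 5 strain wells were the positive control but not used for scaling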
NLRP3 yeast inh: NALP3 inflammasome inhibitors in reconstituted yeast, primary screen, luminescence, uHTS. Yeast reconstituted NLRP3/ASC/caspase-1, beta-gal luminescence, 24 h. 0.39% of 330,000 active. AID 2825, 2010. inhibition, % at 10 µM;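 active = inhibition of 50% or more; inactive = inhibition below 50%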;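 note: plate controls were induced DMSO wells for no effect and uninduced yeast grown without galactose for full effect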
PolyA inhibitor: polyadenylation inhibitors in yeast reporter cells, primary screen, luminescence, S. cerevisiae. S. cerevisiae SKY197-pL101 polyadenylation reporter, beta-gal luminescence; efflux-impaired pdr1/pdr3 knockout yeast; score 100 = 6 SD above DMSO. 0.02% of 300,000 active. AID 1875, 2009. activity score, % at 12 µM;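 active = lowest replicate activity score at least 50, where 100 means six control SD above control mean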;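 note: yeast exposed to compound for 9 h at 30 °C; higher score means more reporter readthrough which indicates perturbed polyadenylation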
Yeast Mot1 SUMO: growth restoration of Mot1-301 yeast on galactose, dose response, SUMO pathway inhibitor project, whole organism, S. cerevisiae, ATP luminescence, cherry-picked samples; shares compounds with SUMO Mot1 rescue; S. cerevisiae Mot1-301 galactose growth, 24 h; -100 = growth of slx-deleted rescue strain; growth activity, percent, % at 42 µM; 2,300 tested, under 10 active; AID 493004, 2010;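 active = Signal drops as the depositor expects, and the fitted half-maximal dose is no more than ten times the top valid tested dose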;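 note: more negative values mean stronger growth rescue toward the control strain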
* marks the source's active call; other numbers are inactive results; nt = no result shown; + = active, no number. Shown are actives, neighbours in structure and some others; about 1.8% of the full set was active somewhere.

SMILES | NALP1 inh | SUMO Mot1 rescue | NLRP3 yeast inh | PolyA inhibitor | Yeast Mot1 SUMO
CCOC(=O)Cn1nc(Cc2ccccc2)c2ccccc2c1=O | 4 | -2 | 5 | 12 | nt
CN1CCN(S(=O)(=O)c2ccc(C3CCCCC3)cc2)CC1 | nt | nt | 21 | nt | nt
O=C(NNc1nc2ccc(Cl)cc2s1)c1cc(-c2cccs2)nc2ccccc12 | 37 | -8 | 14 | -8 | nt
COc1ccc(/C=C/C(=O)N2CCC(C(N)=O)CC2)cc1S(=O)(=O)N1CCOCC1 | 8 | 714* | -16 | 13 | -1
Cc1ccc(NC(=O)c2sc3nc(C)nc(N4CCN(c5ccccn5)CC4)c3c2C)c(C)c1 | -2 | 15 | 10 | 0 | nt
Cc1cccc2nc(COc3ccc4ccccc4c3Br)cn12 | nt | 728* | 11 | -18 | -1
CC(=O)N1CCc2cc(S(=O)(=O)CCC(=O)N3CCN(C(=O)c4ccco4)CC3)ccc21 | -74 | 436* | 10 | nt | 0
COc1ccc(Nc2cc(C)nc3ccccc23)cc1 | nt | 257 | 5 | nt | nt
COc1ccc(CCN(C)CCCC(C#N)(c2ccc(OC)c(OC)c2)C(C)C)cc1OC (stereo unspecified) | nt | nt | nt | nt | 0
O=C(Nc1nc(-c2ccccn2)cs1)c1ccc2c(c1)OCCO2 | -7 | 369* | 27 | -6 | 0
O=C(CCNC(=O)c1ccc(Br)cc1)Nc1ccccc1N1CCOCC1 | nt | 7 | 13 | 1 | nt
CC(C)(C)OC(=O)N1CCC(Cc2cc(-c3ccc(Cl)cc3)no2)(C(=O)O)CC1 | 18 | 10 | 7 | 6 | nt
COc1ccc(C(=O)CCC(=O)NCc2cc(OC)cc(OC)c2)cc1 | 4 | -18 | 20 | 7 | nt
COc1ccc(CNC(=O)c2cccnc2SC)cc1OC | -6 | 2 | 9 | 1 | nt
CCN(CC)S(=O)(=O)c1cccc(-c2nnc(SC(C)C(=O)NCCC3=CCCCC3)o2)c1 (stereo unspecified) | nt | 3 | -7 | 2 | nt
CCCc1ccccc1OCCNC(C)=O | 10 | + | 19 | 7 | 0
CCc1ccc(-n2c(Cc3ccccc3)n[nH]c2=S)cc1 | -48 | 889* | 13 | -39 | 2
CSc1nnc(CSCc2ccc(Cl)cc2Cl)n1-c1ccccc1 | 1 | 594 | 6 | 12 | nt
CCC(=O)c1c[nH]c(C(=O)NCCCn2ccnc2)c1 | 27 | + | -3 | 4 | 0
O=C(NCCc1cnccn1)C1CCC(=O)N(Cc2ccc(Cl)cc2)C1 (stereo unspecified) | 8 | 523* | 14 | 19 | 0
C=C(C)Cc1c(C)c(C#N)c2nc3ccccc3n2c1NCCCN(C)C | 21 | -3 | 4 | 21 | nt
CCOc1ccc(C(=O)NCC2OCCc3ccccc32)cc1 (stereo unspecified) | 12 | 748* | 26 | -20 | 0
CC1CCN(S(=O)(=O)c2ccc3c(ccn3CCC(=O)NC(C)C)c2)CC1 | -6 | -6 | 4 | 5 | nt
Cc1ccc2nc(/C(C#N)=C\c3cc(O)ccc3[N+](=O)[O-])[nH]c2c1 | 5 | 503* | 22 | -17 | 0
CCOc1ccccc1/C=N\Nc1cnn(Cc2ccccc2)c(=O)c1Cl | 4 | + | 26 | -6 | 0
SMILES | NALP1 inh | SUMO Mot1 rescue | NLRP3 yeast inh | PolyA inhibitor | Yeast Mot1 SUMO
COc1ccc(-c2csc(NC(=O)CCS(=O)(=O)c3ccccc3)n2)c(OC)c1 | 9 | 454* | 13 | 5 | 0
CCOC(=O)c1nc(Nc2ccccc2C)c2ccccc2n1 | 4 | 2 | -1 | -7 | nt
N#CCCn1cc(CNCc2ccccc2)c(-c2cccc([N+](=O)[O-])c2)n1 | 21 | -1 | 7 | 7 | nt
O=C1CN(C(=O)COC(=O)CCNS(=O)(=O)c2ccc(Cl)cc2)c2ccccc2N1 | nt | 365* | 3 | 1 | 0
C=CCn1cc(C(C)=O)c(=O)[nH]c1=O | 2 | 610* | -2 | 12 | 1
COc1cccc(/C=C/C(=O)NCc2cn3cc(Cl)ccc3n2)c1OC | -14 | 40 | 6 | 10 | nt
C=C(C)C(=O)Nc1cccnc1Oc1ccc(F)cc1F | 22 | + | 10 | -3 | 1
CCOC(=O)/C(=C/c1ccc(OC(=O)c2ccncc2)cc1)C(C)=O | -5 | -5 | 20 | nt | nt
O=C(Nc1ccccc1F)C1CCN(C(=O)Cc2ccccc2)CC1 | 7 | 684* | -2 | 1 | 0
Cc1cc(/C=C(\C#N)c2nc3ccccc3[nH]2)c(C)n1C | 30 | -5 | -6 | -11 | nt
CCn1c(SCC(=O)O)nnc1-c1cc2c(C)nn(-c3ccccc3)c2s1 | 11 | 5 | 15 | -10 | nt
C(=C\c1nc(N2CCCCCC2)c2ccccc2n1)/c1ccccc1 | 57* | 60 | 27 | -6 | nt
Nc1c2c3c(sc2nc(=O)n1N)CCCC3 | -5 | -4 | 6 | -9 | nt
COc1cc(CN2CCCC(CO)(Cc3cccc(Cl)c3)C2)cc2c1OCO2 (stereo unspecified) | -12 | + | 9 | -6 | 1
CC(C)[N+]1(C)[C@@H]2CC[C@@H]1CC(OC(=O)C(CO)c1ccccc1)C2 (stereo partly specified) | nt | 371* | 13 | nt | 0
CCOC(=O)C1(CCOC)CCN(Cc2ccccc2-c2ccco2)CC1 | -2 | 7 | 21 | 0 | nt
CCCOc1ccccc1C1NC(=O)NC(C)=C1C(=O)OCc1ccccc1 (stereo unspecified) | -1 | 735* | 32 | 4 | 0
C/C(O)=C(\N=Nc1cc(C)ccc1O)C(N)=O | 12 | + | 19 | -23 | 1
Cn1nc(C(=O)NCCc2ccc(Cl)cc2)c2c1-c1ccccc1S(=O)(=O)C2 | 23 | 440* | 10 | -17 | 1
O=C(c1cc(-c2ccc(Cl)c(Cl)c2)on1)N1CCN(c2ccccc2)CC1 | 6 | + | 6 | -3 | 0
COc1ccc(/C(CC2(O)C(=O)Nc3ccccc32)=N\O)cc1 (stereo unspecified) | -12 | -2 | 4 | -28 | nt
COc1ccc(Cl)cc1N(C(=O)c1ccco1)C(C(=O)NC1CCCC1)c1ccncc1 (stereo unspecified) | -15 | 407* | -6 | -15 | 0
Cc1cccc(N2CCN(C(=O)CN3C(=O)NC(C)(C)C3=O)CC2)c1C | 25 | 527* | -23 | 2 | 0
CN1CCCC(n2nc(Cc3ccc(Cl)cc3)c3ccccc3c2=O)CC1 (stereo unspecified) | nt | 396* | 31 | 11 | 0
CCn1cc(Br)c(C(=O)Nc2nccs2)n1 | 0 | 1 | 13 | 1 | nt
Nc1nncn1C(=O)CCCN1C(=O)c2ccccc2C1=O | 12 | 9 | 7 | -15 | nt
COc1ccc(NC(=O)CN(C)C(=O)/C=C/c2cn(-c3ccccc3)nc2-c2ccc(C)cc2)cc1 | nt | 515* | 12 | 11 | 0
COc1ccc(NC(=O)c2oc3ccccc3c2NC(=O)C2CC2)c(OC)c1 | -8 | 116 | 1 | 1 | nt
